PubChem BioAssay AID1159580 (chemical genetic matrix, 2015)
Hit rate of the full screen: of about 5,500 compounds, about 2,000 (36%) were called active. Another 18% or so got no clear call; they are omitted. Cut-off read from the data, not from the text of the source: active = normalized growth mostly below about 0.91 (no sharp cut-off); inconclusive = no clear call, values can overlap the other calls; inactive = mostly above about 0.92. The list shows a part of the results.

Assay: chemical genetic growth profiling, strain panel (AID 1159580);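 note: tested at 20 µM; growth read once vehicle control cultures reached saturation at 30 °C; 1 = growth at the plate median or of vehicle wells; lower values mean less growth of the strain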
Conditions: growth OD

Measured: normalized growth

C=NC(C(=O)NC1C(=O)N2C1SC(C)(C)C2C(=O)O)c1ccccc1 (configuration not stated)
inactive: S. cerevisiae deletion strains, locus YJR075W, strain HOC1, hits give low values 0.991 | S. cerevisiae deletion strains, locus YKL009W, strain mrt4, hits give low values 1.02 | S. cerevisiae deletion strains, locus YKL068W, hits give low values 1.02 | S. cerevisiae deletion strains, locus YKL085W, strain MDH1 (second series), hits give low values 1.04 | S. cerevisiae deletion strains, locus YKL085W, strain MDH1, hits give low values 1.04 | S. cerevisiae deletion strains, locus YKL160W, strain elf1, hits give low values 0.98 | S. cerevisiae deletion strains, locus YKL190W, strain CNB1, hits give low values 1.01 | S. cerevisiae deletion strains, locus YKR001C, strain vps1, hits give low values 1.02 | S. cerevisiae deletion strains, locus YKR026C, strain gcn3, hits give low values 0.999 | S. cerevisiae deletion strains, locus YKR091W, strain srl3, hits give low values 0.999 | S. cerevisiae deletion strains, locus YLL001W, strain dnm1, hits give low values 0.943 | S. cerevisiae deletion strains, locus YLL026W, hits give low values 1.01 | S. cerevisiae deletion strains, locus YLL041C, strain sdh2, hits give low values 0.996 | S. cerevisiae deletion strains, locus YLR027C, strain aat2, hits give low values 1.02 | S. cerevisiae deletion strains, locus YLR039C, strain RIC1, hits give low values 1.03 | S. cerevisiae deletion strains, locus YLR058C, strain SHM2, hits give low values 1.01 | S. cerevisiae deletion strains, locus YLR102C, strain apc9, hits give low values 1.02 | S. cerevisiae deletion strains, locus YLR113W, strain HOG1, hits give low values 1.01 | S. cerevisiae deletion strains, locus YLR221C, strain rsa3, hits give low values 1.06 | S. cerevisiae deletion strains, locus YLR258W, strain gsy2, hits give low values 1.01 | S. cerevisiae deletion strains, locus YLR262C, strain YPT6 (second series), hits give low values 1.01 | S. cerevisiae deletion strains, locus YLR262C, strain YPT6, hits give low values 1.06 | S. cerevisiae deletion strains, locus YLR268W, strain sec22, hits give low values 1.01 | S. cerevisiae deletion strains, locus YLR320W, strain mms22, hits give low values 1.07 | S. cerevisiae deletion strains, locus YLR330W, strain CHS5, hits give low values 1.01 | S. cerevisiae deletion strains, locus YLR342W, strain FKS1 (second series), hits give low values 1.03 | S. cerevisiae deletion strains, locus YLR342W, strain FKS1, hits give low values 1.02 | S. cerevisiae deletion strains, locus YLR357W, strain rsc2, hits give low values 0.912 | S. cerevisiae deletion strains, locus YLR370C, strain arc18, hits give low values 1.01 | S. cerevisiae deletion strains, locus YLR371W, strain rom2, hits give low values 1.02 | S. cerevisiae deletion strains, locus YLR384C, strain iki3, hits give low values 0.999 | S. cerevisiae deletion strains, locus YLR418C, strain cdc73, hits give low values 1.02 | S. cerevisiae deletion strains, locus YML016C, strain PPZ1, hits give low values 1.01 | S. cerevisiae deletion strains, locus YML032C, strain rad52, hits give low values 1.02 | S. cerevisiae deletion strains, locus YML120C, strain ndi1, hits give low values 0.972 | S. cerevisiae deletion strains, locus YML124C, strain tub3, hits give low values 1.01 | S. cerevisiae deletion strains, locus YMR058W, strain fet3, hits give low values 0.987 | S. cerevisiae deletion strains, locus YMR078C, strain ctf18, hits give low values 1.01 | S. cerevisiae deletion strains, locus YMR125W, strain sto1, hits give low values 0.929 | S. cerevisiae deletion strains, locus YMR129W, hits give low values 1 | S. cerevisiae deletion strains, locus YMR205C, strain PFK2, hits give low values 0.982 | S. cerevisiae deletion strains, locus YMR223W, strain ubp8, hits give low values 1.02 | S. cerevisiae deletion strains, locus YMR231W, strain pep5, hits give low values 1.01 | S. cerevisiae deletion strains, locus YMR263W, strain SAP30, hits give low values 1.01 | S. cerevisiae deletion strains, locus YMR307W, strain GAS1, hits give low values 0.993 | S. cerevisiae deletion strains, locus YNL067W, strain RPL9B, hits give low values 0.996 | S. cerevisiae deletion strains, locus YNL071W, strain lat1, hits give low values 0.998 | S. cerevisiae deletion strains, locus YNL128W, strain TEP1, hits give low values 1 | S. cerevisiae deletion strains, locus YNL153C, strain GIM3, hits give low values 1.01 | S. cerevisiae deletion strains, locus YNL183C, strain NPR1, hits give low values 0.944 | S. cerevisiae deletion strains, locus YNL209W, strain ssb2, hits give low values 0.994 | S. cerevisiae deletion strains, locus YNL233W, strain BNI4, hits give low values 1.02 | S. cerevisiae deletion strains, locus YNL248C, strain rpa49, hits give low values 0.975 | S. cerevisiae deletion strains, locus YNL250W, strain rad50, hits give low values 1.01 | S. cerevisiae deletion strains, locus YNL271C, strain bni1, hits give low values 1.02 | S. cerevisiae deletion strains, locus YNL298W, strain CLA4, hits give low values 1.02 | S. cerevisiae deletion strains, locus YNL307C, strain MCK1, hits give low values 1.02 | S. cerevisiae deletion strains, locus YNL322C, strain KRE1 (second series), hits give low values 0.991 | S. cerevisiae deletion strains, locus YNL322C, strain KRE1, hits give low values 1.01 | S. cerevisiae deletion strains, locus YNR049C, strain mso1, hits give low values 0.998 | S. cerevisiae deletion strains, locus YNR052C, strain pop2, hits give low values 1.02 | S. cerevisiae deletion strains, locus YOL006C, strain TOP1, hits give low values 1.05 | S. cerevisiae deletion strains, locus YOL012C, strain htz1 0.974 | S. cerevisiae deletion strains, locus YOL147C, strain pex11, hits give low values 1.01 | S. cerevisiae deletion strains, locus YOR001W, strain rrp6, hits give low values 1.03 | S. cerevisiae deletion strains, locus YOR061W, strain CKA2, hits give low values 1.02 | S. cerevisiae deletion strains, locus YOR069W, strain VPS5, hits give low values 1.01 | S. cerevisiae deletion strains, locus YOR070C, strain gyp1, hits give low values 1.03 | S. cerevisiae deletion strains, locus YOR080W, strain dia2, hits give low values 1 | S. cerevisiae deletion strains, locus YOR083W, strain WHI5, hits give low values 0.989 | S. cerevisiae deletion strains, locus YOR106W, strain vam3, hits give low values 0.947 | S. cerevisiae deletion strains, locus YOR136W, strain idh2, hits give low values 1.02 | S. cerevisiae deletion strains, locus YOR144C, strain elg1, hits give low values 1.01 | S. cerevisiae deletion strains, locus YOR184W, strain ser1, hits give low values 1.05 | S. cerevisiae deletion strains, locus YOR231W, strain MKK1, hits give low values 1 | S. cerevisiae deletion strains, locus YOR265W, strain rbl2, hits give low values 1 | S. cerevisiae deletion strains, locus YOR270C, strain vph1, hits give low values 0.993 | S. cerevisiae deletion strains, locus YOR290C, strain snf2, hits give low values 0.95 | S. cerevisiae deletion strains, locus YOR316C, strain cot1, hits give low values 1.01 | S. cerevisiae deletion strains, locus YPL051W, strain arl3, hits give low values 1 | S. cerevisiae deletion strains, locus YPL055C, strain LGE1, hits give low values 1.02 | S. cerevisiae deletion strains, locus YPL078C, strain atp4, hits give low values 0.957 | S. cerevisiae deletion strains, locus YPL106C, strain sse1, hits give low values 0.983 | S. cerevisiae deletion strains, locus YPL240C, strain hsp82, hits give low values 1.01 | S. cerevisiae deletion strains, locus YPL241C, strain CIN2, hits give low values 1.01 | S. cerevisiae deletion strains, locus YPL256C, strain CLN2, hits give low values 0.994 | S. cerevisiae deletion strains, locus YPR119W, strain clb2, hits give low values 1 | S. cerevisiae deletion strains, locus YPR141C, strain kar3, hits give low values 1.01 | S. cerevisiae deletion strains, locus YPR163C, strain tif3, hits give low values 1.02 | S. cerevisiae deletion strains, locus YPR167C, strain met16, hits give low values 1.02 | S. cerevisiae deletion strains, strain wtn01, hits give low values 1.01 | S. cerevisiae strains, strain wild type, hits give low values 1.01
